The text below walks through data of PubChem BioAssay.

Structures are written as SMILES.

The nature of the test: MRP1 drug-resistance reversers in H69AR cells – cell-based, doxorubicin co-treatment, pilot screen (AID 601). To be noted: H69AR cells, CellTiter-Glo, 72 h; compound alone cytotoxicity; at 10 µM. On the technique in general: In ATP-based viability assays light output follows the ATP content of the culture.
The viability is a read-out of living cells in per cent, often relative to untreated cells. With `CC1=C(C(=O)OCCOC(C)C)C(c2cc3c(cc2Br)OCO3)C2=C(CCCC2=O)N1` (stereo not drawn), the viability was found to be 80.8%.
The value for `O=C(NCC(c1cccnc1)N1CCN(c2ccccc2)CC1)c1ccc2c(c1)OCO2` (stereo not drawn) was 90.8%; that for `CCOC(=O)C(NC(C)=O)(NS(=O)(=O)c1ccccc1)C(F)(F)F` (stereo not drawn) was 100%.
The value for `CC(C)(C)Nc1nc(NC(C)(C)C)nc(-n2ccnc2)n1` was 88.6%; that for `Cc1nc2c3cnn(-c4ccccc4)c3ncn2n1` was 96.7%.
The value for `CCOC(=O)C1CCN(c2c(Nc3ccc4c(c3)OCCO4)c(=O)c2=O)CC1` was 88.4%; that for `Cc1ccc(SCc2[nH]nc3c2C(c2ccc(C)o2)C(C#N)=C(N)O3)cc1` (stereo not drawn) was 76.8%.
For the molecule `CCOC(=O)N1CCN(C(=O)CCc2ccc(S(=O)(=O)NCCc3ccccc3)cc2)CC1`, the viability was 101%.
As for `O=C(CSc1nnnn1-c1ccc(Cl)cc1)NC(=O)Nc1ccc2c(c1)OCCO2`, the figure is 75.5%; as for `CCCCn1c(CN2CCN(c3cccc(Cl)c3)CC2)nc2c1c(=O)n(C)c(=O)n2C`, 74.7%; as for `COc1ccc(Cn2c(CCCO)nc3ccccc32)cc1OC`, 102%.
On to `CC1(C)NC(=O)N(CC(O)CN(Cc2ccccc2)Cc2ccccc2)C1=O` (stereo not drawn), for which the viability is 92.6%.
As for `Cc1cc(C)n(C(=O)CNC(=O)C2COc3ccccc3O2)n1` (stereo not drawn), the figure is 97.1%; as for `CCOC(=O)c1ccc2[nH]c(C)c(CN3CCN(C)CC3)c(=O)c2c1`, 91.4%; as for `Cc1cc(=O)n(C)c(=O)n1CCCNc1ccccc1`, 99.9%.
On to `S=c1[nH]nc(-c2cccc(Br)c2)o1`, for which the viability was 96.1%.
Consider `Cc1ccc(S(=O)(=O)N2CCN(CCO)CC2)cc1-c1nnc2c3ccccc3c(C)nn12`, for which the viability is 96.2%.
Turning to `CC1=C(C(=O)Nc2ccccc2)C(c2ccco2)C(C#N)=C(SCC(=O)Nc2cccc(C)c2C)N1` (stereo not drawn), the viability turned out to be 47.5%.
